Here are results for 19 molecules from PubChem BioAssay.

For some assays here: Potency and affinity values are given separately.

Test [1] can be described thus: blockers of polyQ-driven CASP3 activation – cell-based (AID 1583). To be noted: polyglutamine-induced caspase-3 activation, cell assay; stronger effect = higher value;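 tested at 10 µM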.
Test [2] in a line: yeast 75Q aggregation reduction – 75Q-TubU reporter (AID 1593). To be noted: Yeast 75Q polyglutamine aggregation reporter.
Test [3] in a line: restoration of touch response, mutant HTT neurons – whole organism, C. elegans mechanosensory neurons, N-terminal huntingtin (AID 1599). To be noted: C. elegans polyQ-huntingtin mechanosensory neurons, stronger effect = higher value.
The nature of test [4]: blockers of cytochrome c efflux from mitochondria – biochemical, purified mitochondria (AID 1603).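 Also: mouse liver mitochondria challenged with calcium chloride; signal normalized to the plate average as 100%.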 To be noted: stronger effect = lower value.
The nature of test [5]: polyglutamine aggregate formation blockers (AID 1604). To be noted: polyglutamine-induced protein aggregation inhibition assay; stronger effect = higher value; tested at 2.5 µM.

`CC(=O)Oc1cccc(O)c1`: in test [1], the inhibition was -9.3%. The same molecule had a score in test [2] of 1.19. Besides, in test [3], the rescue above control was 8.59. The cytochrome c release ratio in test [4] was found to be 0.86. Further, the inhibition of aggregation in test [5] is -34.2%.

In the case of `COc1cc(NS(=O)(=O)c2ccc(N)cc2)nc(OC)n1`, the inhibition in test [1] came to 1.07%. This molecule also showed a score in test [2] of 1.14. The molecule also had a rescue above control in test [3] of -2.33. Moreover, the cytochrome c release ratio in test [4] stood at 0.86. Besides, the inhibition of aggregation in test [5] turned out to be 67.5%.

Consider `CCC1(C)CC(=O)NC1=O` (stereo not given), for which, in test [1], the inhibition amounted to 3.06%. This molecule registered a score in test [2] of 1.25. Moreover, the rescue above control in test [3] came to 1.02. For the same molecule, the cytochrome c release ratio in test [4] is 1.3. Moreover, in test [5], the inhibition of aggregation is 4.76%.

Take `Cc1c(NC(C)C)c(=O)n(-c2ccccc2)n1C`: in test [1], the inhibition amounted to 6.61%. In test [2], this molecule showed a score of 1.54. This molecule registered a rescue above control in test [3] of -6.83. The cytochrome c release ratio in test [4] worked out at 1.16. In test [5], the inhibition of aggregation is 13.7%.

Regarding `Nc1c2c(nc3ccccc13)CCCC2O` (stereo not given), in test [1], the inhibition amounted to 19.1%. This molecule also displayed a score in test [2] of 1.04. In test [3], this molecule showed a rescue above control of -4.39. In addition, the cytochrome c release ratio in test [4] came out at 0.96. In addition, in test [5], the inhibition of aggregation was 59.1%.

As for `O=C(Nc1ccc([N+](=O)[O-])cc1Cl)c1cc(Cl)ccc1O`, the inhibition in test [1] is 63.3%. In test [2], this molecule came in with a score of 1.5. The rescue above control in test [3] is -13. Also, the cytochrome c release ratio in test [4] is 0.91. Moreover, the inhibition of aggregation in test [5] came out at 41.7%.

For `NCCCC(=O)O`, in test [1], the inhibition was determined as 15.3%. Also, the score in test [2] stood at 1.12. Further, in test [3], the rescue above control was -4.87. Also, the cytochrome c release ratio in test [4] stood at 0.87. For the same molecule, the inhibition of aggregation in test [5] is 18.5%.

`Cn1c(=O)c2c(ncn2C)n(C)c1=O`: the inhibition in test [1] worked out at 5.72%. For the same molecule, the score in test [2] is 1.32. In addition, the rescue above control in test [3] was 4.29. For the same molecule, in test [4], the cytochrome c release ratio stood at 1.5. In addition, in test [5], the inhibition of aggregation stood at 74.9%.

For the molecule `CN(C)/N=N/c1nc[nH]c1C(N)=O`, the inhibition in test [1] turned out to be 17.5%. In addition, the score in test [2] came to 1.36. Moreover, in test [3], the rescue above control was -5.12. Also, the cytochrome c release ratio in test [4] was 0.99. The inhibition of aggregation in test [5] worked out at 9.26%.

Turning to `O=C1c2ccccc2C(=O)C1c1ccccc1`, the inhibition in test [1] worked out at 16.8%. The score in test [2] turned out to be 0.9. Besides, in test [3], the rescue above control amounted to 2.74. Also, in test [4], the cytochrome c release ratio stood at 0.89. For the same molecule, the inhibition of aggregation in test [5] was found to be 3.03%.

For `CC[N+](CC)(CC)CCOc1cccc(OCC[N+](CC)(CC)CC)c1OCC[N+](CC)(CC)CC`, the inhibition in test [1] stood at 2.37%. In test [2], the score stood at 1.11. Also, the rescue above control in test [3] worked out at 4.9. The cytochrome c release ratio in test [4] stood at 1.78. Besides, the inhibition of aggregation in test [5] was 83.6%.

Turning to `O=C(O)c1ccc(S(=O)(=O)N(Cl)Cl)cc1`, in test [1], the inhibition worked out at 18.5%. This molecule registered a score in test [2] of 1.25. In addition, in test [3], the rescue above control was determined as 8.13. In addition, the cytochrome c release ratio in test [4] amounted to 0.74. For the same molecule, the inhibition of aggregation in test [5] is 56.3%.

With `CN(C)CCOC(=O)C(c1ccccc1)C1(O)CCCC1` (stereo not given), the inhibition in test [1] was -1.25%. The same molecule returned a score in test [2] of 1.17. In test [3], this molecule showed a rescue above control of -1.73. For the same molecule, the cytochrome c release ratio in test [4] is 0.87. Besides, in test [5], the inhibition of aggregation was determined as 90.7%.

In the case of `CN(Cc1cc(Br)cc(Br)c1N)C1CCCCC1`, the inhibition in test [1] was determined as 50%. The score in test [2] amounted to 1.59. Also, the rescue above control in test [3] was -1.24. For the same molecule, in test [4], the cytochrome c release ratio is 1.12. The inhibition of aggregation in test [5] stood at 80.3%.

Take `CC(=O)OCC(COC(C)=O)OC(C)=O`: the inhibition in test [1] was 0.15%. The same molecule returned a score in test [2] of 1.44. The molecule also had a rescue above control in test [3] of -1.97. Moreover, in test [4], the cytochrome c release ratio is 1.1. Further, in test [5], the inhibition of aggregation was 72.7%.

`Oc1ccc(Cl)c2cccnc12`: in test [1], the inhibition was found to be 19.1%. This molecule yielded a score in test [2] of -0.02. In addition, in test [3], the rescue above control was -0.67. Also, the cytochrome c release ratio in test [4] turned out to be 0.81. Besides, the inhibition of aggregation in test [5] stood at 63.5%.

Turning to `CCN(CC)CCOCCOC(=O)C1(c2ccccc2)CCCC1`, the inhibition in test [1] is -3.33%. This molecule yielded a score in test [2] of 1.27. In addition, in test [3], the rescue above control was -4.04. The cytochrome c release ratio in test [4] was determined as 0.8. Also, the inhibition of aggregation in test [5] amounted to 94.4%.

As to `N[C@@H](Cc1ccc(O)c(O)c1)C(=O)O`, the inhibition in test [1] is -16.6%. In addition, the score in test [2] stood at 1.55. In test [3], this molecule registered a rescue above control of 6.71. For the same molecule, in test [4], the cytochrome c release ratio turned out to be 0.96. For the same molecule, the inhibition of aggregation in test [5] is 83.3%.

Turning to `C[C@H]1c2cccc(O)c2C(O)=C2C(=O)[C@]3(O)C(O)=C(C(N)=O)C(=O)[C@@H](N(C)C)[C@@H]3[C@@H](O)[C@@H]21`, in test [1], the inhibition was -6.11%. In test [2], the score is 0.83. Further, the rescue above control in test [3] came to 0. The cytochrome c release ratio in test [4] was 0.35. The inhibition of aggregation in test [5] turned out to be 64.1%.
